Unmarked numbers belong to inactive results.
Experiments:
Experiment in all cases: log2 ratio of Biotin-Ahx-Ub-VS probe labelling (fragment/DMSO); higher = less target engagement (more negative = stronger competition), active = hit call of the paper (q ≤ 0.05, log2 ratio ≤ -1)
Details in all cases: compound concentration: 200 uM; treatment time: 3 h
USP19 = biological target: T1, USP19 (UniProt O94966)
T1 sequence (whole entry): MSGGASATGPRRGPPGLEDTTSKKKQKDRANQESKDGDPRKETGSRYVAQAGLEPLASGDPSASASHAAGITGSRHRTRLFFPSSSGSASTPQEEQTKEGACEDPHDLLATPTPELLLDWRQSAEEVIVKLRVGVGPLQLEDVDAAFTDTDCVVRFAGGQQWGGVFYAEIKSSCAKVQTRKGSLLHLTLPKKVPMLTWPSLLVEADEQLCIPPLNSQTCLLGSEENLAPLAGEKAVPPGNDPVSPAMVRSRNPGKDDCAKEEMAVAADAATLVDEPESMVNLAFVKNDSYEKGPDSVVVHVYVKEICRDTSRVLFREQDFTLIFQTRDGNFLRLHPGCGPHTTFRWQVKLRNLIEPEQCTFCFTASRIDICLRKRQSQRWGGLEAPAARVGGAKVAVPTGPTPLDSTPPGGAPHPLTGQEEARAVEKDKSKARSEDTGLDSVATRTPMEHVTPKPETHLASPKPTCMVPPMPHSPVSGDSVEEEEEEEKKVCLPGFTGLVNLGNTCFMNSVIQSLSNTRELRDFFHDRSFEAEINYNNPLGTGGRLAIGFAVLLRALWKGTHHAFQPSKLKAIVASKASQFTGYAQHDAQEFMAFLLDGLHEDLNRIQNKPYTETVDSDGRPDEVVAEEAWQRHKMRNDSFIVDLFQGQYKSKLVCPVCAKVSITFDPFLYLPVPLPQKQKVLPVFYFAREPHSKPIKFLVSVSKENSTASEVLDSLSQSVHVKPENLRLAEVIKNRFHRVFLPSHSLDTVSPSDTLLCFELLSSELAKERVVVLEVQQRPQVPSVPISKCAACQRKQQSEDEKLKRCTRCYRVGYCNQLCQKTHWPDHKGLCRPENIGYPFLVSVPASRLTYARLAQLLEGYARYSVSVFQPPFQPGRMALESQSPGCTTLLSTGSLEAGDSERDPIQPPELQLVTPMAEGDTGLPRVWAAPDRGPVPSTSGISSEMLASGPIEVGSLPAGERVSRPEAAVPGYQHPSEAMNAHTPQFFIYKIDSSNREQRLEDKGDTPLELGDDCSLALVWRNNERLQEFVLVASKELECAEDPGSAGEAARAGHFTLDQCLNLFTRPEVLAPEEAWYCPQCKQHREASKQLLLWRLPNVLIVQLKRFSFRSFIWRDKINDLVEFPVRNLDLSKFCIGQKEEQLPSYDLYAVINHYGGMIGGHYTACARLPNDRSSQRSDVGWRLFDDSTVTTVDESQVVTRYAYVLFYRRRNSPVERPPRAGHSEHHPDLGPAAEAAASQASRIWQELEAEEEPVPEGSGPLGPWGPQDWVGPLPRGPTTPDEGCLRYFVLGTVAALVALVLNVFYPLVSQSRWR
In short: (§1)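 The table lists average log2 ratios of fragment over vehicle, from an unpaired t-test on global-median-normalised Spectronaut label-free quantities. Proteins with ≥2 unique peptides were used. Samples were HEK293T lysate (495 µg) treated in triplicate with fragment at 200 µM or vehicle for 3 h, then with Biotin-Ahx-Ub-VS (0.5 µM final) for 1 h, with labelled DUBs NeutrAvidin-enriched and run by diaPASEF LC-MS/MS.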

USP22 = biological target: T2, USP22 (UniProt Q9UPT9)
T2 sequence (whole entry): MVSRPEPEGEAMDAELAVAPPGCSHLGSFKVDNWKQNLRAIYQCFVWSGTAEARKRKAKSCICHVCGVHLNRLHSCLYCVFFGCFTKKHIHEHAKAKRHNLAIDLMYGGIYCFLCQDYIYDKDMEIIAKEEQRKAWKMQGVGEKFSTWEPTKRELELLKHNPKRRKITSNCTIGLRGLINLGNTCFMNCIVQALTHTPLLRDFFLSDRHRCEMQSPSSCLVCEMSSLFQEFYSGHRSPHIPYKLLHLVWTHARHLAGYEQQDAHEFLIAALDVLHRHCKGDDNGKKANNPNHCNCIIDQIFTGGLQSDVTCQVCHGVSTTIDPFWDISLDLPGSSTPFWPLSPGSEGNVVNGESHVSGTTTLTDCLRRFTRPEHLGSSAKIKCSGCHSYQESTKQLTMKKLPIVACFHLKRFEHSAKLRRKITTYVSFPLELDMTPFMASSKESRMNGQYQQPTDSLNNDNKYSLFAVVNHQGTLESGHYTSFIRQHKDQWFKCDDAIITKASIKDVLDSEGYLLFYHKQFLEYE
In short: as §1

USP24 = USP24 (UniProt Q9UPU5)
In short: as §1

USP25 = biological target: T3, USP25 (UniProt Q9UHP3)
T3 sequence (whole entry): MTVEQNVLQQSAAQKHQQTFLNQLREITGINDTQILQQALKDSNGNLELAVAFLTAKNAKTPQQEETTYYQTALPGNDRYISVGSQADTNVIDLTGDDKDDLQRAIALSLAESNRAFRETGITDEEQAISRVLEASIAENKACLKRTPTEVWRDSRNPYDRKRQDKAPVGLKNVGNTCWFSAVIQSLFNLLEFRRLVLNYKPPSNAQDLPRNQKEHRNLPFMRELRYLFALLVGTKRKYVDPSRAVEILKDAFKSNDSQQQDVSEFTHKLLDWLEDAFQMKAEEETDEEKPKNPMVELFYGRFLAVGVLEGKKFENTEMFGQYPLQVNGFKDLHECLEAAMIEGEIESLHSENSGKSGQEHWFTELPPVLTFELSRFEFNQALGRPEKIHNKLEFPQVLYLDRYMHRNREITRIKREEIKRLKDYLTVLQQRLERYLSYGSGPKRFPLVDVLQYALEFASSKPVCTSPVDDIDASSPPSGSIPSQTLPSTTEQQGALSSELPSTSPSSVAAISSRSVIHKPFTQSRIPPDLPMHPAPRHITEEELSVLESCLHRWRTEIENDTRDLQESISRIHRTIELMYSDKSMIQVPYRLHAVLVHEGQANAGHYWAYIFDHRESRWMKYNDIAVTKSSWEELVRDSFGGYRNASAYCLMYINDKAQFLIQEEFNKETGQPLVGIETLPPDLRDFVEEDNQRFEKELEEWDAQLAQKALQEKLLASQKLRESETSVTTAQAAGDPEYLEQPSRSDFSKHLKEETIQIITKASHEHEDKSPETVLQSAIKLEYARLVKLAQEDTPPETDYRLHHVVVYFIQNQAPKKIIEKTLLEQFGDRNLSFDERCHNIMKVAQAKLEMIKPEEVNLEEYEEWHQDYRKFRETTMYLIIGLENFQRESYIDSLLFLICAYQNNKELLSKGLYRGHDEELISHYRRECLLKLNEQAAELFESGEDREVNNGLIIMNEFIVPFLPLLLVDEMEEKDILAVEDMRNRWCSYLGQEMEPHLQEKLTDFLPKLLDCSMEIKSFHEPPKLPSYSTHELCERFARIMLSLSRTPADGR
In short: as §1

USP28 = biological target: T4, USP28 (UniProt Q96RU2)
T4 sequence (whole entry): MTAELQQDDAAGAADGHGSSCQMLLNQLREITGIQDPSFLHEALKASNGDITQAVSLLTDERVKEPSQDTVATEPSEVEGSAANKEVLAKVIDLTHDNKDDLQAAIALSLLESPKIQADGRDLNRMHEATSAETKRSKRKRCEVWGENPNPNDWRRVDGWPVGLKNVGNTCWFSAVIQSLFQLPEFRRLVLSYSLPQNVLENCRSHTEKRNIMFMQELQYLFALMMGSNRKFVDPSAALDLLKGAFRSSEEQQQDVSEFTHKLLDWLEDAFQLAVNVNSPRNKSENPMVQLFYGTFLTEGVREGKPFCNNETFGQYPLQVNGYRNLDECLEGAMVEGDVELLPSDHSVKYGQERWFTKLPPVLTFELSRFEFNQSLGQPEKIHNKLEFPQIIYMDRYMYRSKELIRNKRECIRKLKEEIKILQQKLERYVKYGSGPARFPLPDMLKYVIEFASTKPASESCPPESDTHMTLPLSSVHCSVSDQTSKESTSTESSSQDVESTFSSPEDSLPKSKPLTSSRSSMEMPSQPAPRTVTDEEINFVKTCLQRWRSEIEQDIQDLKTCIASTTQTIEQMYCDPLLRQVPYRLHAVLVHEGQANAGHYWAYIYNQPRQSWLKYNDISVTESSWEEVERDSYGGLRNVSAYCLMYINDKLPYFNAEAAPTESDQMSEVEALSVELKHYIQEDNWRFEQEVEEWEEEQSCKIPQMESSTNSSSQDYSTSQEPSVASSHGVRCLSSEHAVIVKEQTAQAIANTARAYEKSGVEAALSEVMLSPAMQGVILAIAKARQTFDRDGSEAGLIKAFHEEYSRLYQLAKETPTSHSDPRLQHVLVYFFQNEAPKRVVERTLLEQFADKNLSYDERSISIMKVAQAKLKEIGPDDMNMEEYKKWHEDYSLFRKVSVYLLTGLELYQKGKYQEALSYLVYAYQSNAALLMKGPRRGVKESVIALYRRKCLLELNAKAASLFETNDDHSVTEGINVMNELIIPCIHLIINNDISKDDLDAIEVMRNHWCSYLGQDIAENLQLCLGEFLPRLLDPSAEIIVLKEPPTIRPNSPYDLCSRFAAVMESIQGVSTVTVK
In short: as §1

USP24, sequence (Q9UPU5 whole entry): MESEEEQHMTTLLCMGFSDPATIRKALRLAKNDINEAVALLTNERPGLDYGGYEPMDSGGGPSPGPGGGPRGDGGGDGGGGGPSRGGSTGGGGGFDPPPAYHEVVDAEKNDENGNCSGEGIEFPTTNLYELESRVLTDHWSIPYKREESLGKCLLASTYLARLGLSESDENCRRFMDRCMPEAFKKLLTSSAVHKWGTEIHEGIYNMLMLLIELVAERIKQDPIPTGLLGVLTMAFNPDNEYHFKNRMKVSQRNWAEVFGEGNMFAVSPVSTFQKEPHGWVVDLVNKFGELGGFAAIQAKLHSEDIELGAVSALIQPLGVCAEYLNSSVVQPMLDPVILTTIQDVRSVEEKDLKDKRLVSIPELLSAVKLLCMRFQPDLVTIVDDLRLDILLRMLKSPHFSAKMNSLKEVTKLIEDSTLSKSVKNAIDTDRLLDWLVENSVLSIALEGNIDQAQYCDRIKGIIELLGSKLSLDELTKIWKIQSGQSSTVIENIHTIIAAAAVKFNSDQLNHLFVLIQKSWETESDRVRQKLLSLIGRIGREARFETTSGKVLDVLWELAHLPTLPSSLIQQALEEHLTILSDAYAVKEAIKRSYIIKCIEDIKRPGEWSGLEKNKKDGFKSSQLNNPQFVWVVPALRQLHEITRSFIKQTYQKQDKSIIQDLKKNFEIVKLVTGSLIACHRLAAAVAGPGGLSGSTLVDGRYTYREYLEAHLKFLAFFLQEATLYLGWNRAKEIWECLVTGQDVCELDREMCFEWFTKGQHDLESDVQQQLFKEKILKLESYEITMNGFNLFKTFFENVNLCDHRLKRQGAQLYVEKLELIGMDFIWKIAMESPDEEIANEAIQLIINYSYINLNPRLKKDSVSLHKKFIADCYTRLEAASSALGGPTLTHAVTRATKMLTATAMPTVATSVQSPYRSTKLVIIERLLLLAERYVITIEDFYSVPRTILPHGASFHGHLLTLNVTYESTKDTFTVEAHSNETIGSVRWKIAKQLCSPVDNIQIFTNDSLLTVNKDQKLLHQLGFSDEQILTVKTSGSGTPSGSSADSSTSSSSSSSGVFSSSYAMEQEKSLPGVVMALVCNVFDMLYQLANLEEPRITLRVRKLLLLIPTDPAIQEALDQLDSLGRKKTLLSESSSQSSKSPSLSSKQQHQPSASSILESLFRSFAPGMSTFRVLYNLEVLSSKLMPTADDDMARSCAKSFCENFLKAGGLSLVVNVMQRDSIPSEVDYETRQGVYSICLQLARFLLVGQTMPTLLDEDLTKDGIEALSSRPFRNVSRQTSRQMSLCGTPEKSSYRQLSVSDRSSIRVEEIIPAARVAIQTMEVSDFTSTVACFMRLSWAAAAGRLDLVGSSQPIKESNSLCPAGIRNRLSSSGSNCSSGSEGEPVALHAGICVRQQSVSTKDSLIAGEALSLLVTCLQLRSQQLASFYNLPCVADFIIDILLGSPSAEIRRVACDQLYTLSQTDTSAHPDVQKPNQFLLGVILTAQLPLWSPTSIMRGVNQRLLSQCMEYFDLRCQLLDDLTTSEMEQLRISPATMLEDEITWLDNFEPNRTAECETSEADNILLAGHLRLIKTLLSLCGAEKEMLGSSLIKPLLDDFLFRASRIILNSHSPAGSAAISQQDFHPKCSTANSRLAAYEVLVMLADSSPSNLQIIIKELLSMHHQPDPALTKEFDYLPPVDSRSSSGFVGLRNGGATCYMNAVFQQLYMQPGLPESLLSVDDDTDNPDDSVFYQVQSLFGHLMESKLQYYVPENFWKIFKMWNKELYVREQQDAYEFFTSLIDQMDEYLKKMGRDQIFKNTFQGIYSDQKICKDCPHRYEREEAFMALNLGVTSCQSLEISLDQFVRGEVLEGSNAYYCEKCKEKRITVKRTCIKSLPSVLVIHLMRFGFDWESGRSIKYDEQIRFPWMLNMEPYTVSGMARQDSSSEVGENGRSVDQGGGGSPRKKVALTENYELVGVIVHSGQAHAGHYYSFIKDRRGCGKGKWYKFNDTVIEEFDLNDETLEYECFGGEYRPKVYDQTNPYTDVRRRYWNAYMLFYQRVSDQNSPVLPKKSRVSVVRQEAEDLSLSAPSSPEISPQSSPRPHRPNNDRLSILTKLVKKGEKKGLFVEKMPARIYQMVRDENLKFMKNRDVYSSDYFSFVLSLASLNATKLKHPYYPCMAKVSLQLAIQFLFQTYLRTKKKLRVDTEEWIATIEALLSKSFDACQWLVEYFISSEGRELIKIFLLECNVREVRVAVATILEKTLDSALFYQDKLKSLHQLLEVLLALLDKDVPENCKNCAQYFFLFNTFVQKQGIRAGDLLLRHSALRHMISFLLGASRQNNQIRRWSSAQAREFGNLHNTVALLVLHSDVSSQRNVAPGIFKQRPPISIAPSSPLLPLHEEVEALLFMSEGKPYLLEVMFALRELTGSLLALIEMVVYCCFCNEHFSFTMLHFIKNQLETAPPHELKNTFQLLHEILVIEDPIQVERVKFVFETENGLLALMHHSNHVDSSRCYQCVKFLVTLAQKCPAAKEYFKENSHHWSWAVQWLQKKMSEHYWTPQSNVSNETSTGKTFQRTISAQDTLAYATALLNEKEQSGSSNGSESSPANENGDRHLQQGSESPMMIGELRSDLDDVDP

O=C(CCl)Nc1ccc2c(c1)OC(F)(F)O2
log2 ratio of Biotin-Ahx-Ub-VS probe labelling (USP19): -0.102 | log2 ratio of Biotin-Ahx-Ub-VS probe labelling (USP22): -0.358 | log2 ratio of Biotin-Ahx-Ub-VS probe labelling (USP24): -1.19 (active) | log2 ratio of Biotin-Ahx-Ub-VS probe labelling (USP25): -0.541 | log2 ratio of Biotin-Ahx-Ub-VS probe labelling (USP28): -1.3 (active)

From the supplement of paper PMC11732987, “Enantioselective OTUD7B fragment discovery through chemoproteomics screening and high-throughput optimisation” (Communications Chemistry, 2025)
